# Results reported in the supplement of paper PMC8728848.
# The full list was thinned out, with the strongest signals kept by preference.
# Experiments:
# Assay in all cases: glycan array binding signal (z-score within array); higher = stronger binding
# Details in all cases: glycan notation: IUPAC condensed, linker removed
# [1] = molecular target: GlcNAc(b1-2)Man(a1-3)[GlcNAc(b1-4)][GlcNAc(b1-2)Man(a1-6)]Man(b1-4)GlcNAc(b1-4)GlcNAc
# Procedure, shortened: (§1)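 The binding signal is a Z-score computed within each array. Data were drawn from 3228 arrays in the Consortium for Functional Glycomics database, restricted to those with a known protein sequence. Scores were averaged over arrays of the same protein sequence at different concentrations or buffers, and over linkers, and negative values can be taken as non-binding.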
# [2] = molecular target: GlcNAc(b1-2)Man(a1-3)[GlcNAc(b1-4)][GlcNAc(b1-2)Man(a1-6)]Man(b1-4)GlcNAc(b1-4)[Fuc(a1-6)]GlcNAc
# Procedure, shortened: as §1
# [3] = molecular target: GlcNAc(b1-2)[GlcNAc(b1-4)]Man(a1-3)[GlcNAc(b1-4)][GlcNAc(b1-2)[GlcNAc(b1-6)]Man(a1-6)]Man(b1-4)GlcNAc(b1-4)GlcNAc
# Procedure, shortened: as §1
# [4] = molecular target: GlcNAc(b1-3)Gal(b1-3)GalNAc
# Procedure, shortened: as §1
# [5] = molecular target: GlcNAc(b1-3)Gal(b1-4)GlcNAc
# Procedure, shortened: as §1
# [6] = molecular target: GlcNAc(b1-3)Gal(b1-4)GlcNAc(b1-3)Gal(b1-4)GlcNAc(b1-2)[GlcNAc(b1-3)Gal(b1-4)GlcNAc(b1-3)Gal(b1-4)GlcNAc(b1-6)]Man(a1-6)[GlcNAc(b1-3)Gal(b1-4)GlcNAc(b1-3)Gal(b1-4)GlcNAc(b1-2)Man(a1-3)]Man(b1-4)GlcNAc(b1-4)[Fuc(a1-6)]GlcNAc
# Procedure, shortened: as §1
# [7] = molecular target: GlcNAc(b1-3)Gal(b1-4)GlcNAc(b1-3)Gal(b1-4)GlcNAc(b1-3)Gal(b1-4)GlcNAc(b1-2)[GlcNAc(b1-3)Gal(b1-4)GlcNAc(b1-3)Gal(b1-4)GlcNAc(b1-3)Gal(b1-4)GlcNAc(b1-6)]Man(a1-6)[GlcNAc(b1-3)Gal(b1-4)GlcNAc(b1-3)Gal(b1-4)GlcNAc(b1-3)Gal(b1-4)GlcNAc(b1-2)Man(a1-3)]Man(b1-4)GlcNAc(b1-4)[Fuc(a1-6)]GlcNAc
# Procedure, shortened: as §1
# [8] = molecular target: GlcNAc(b1-3)Gal(b1-4)GlcNAc(b1-3)Gal(b1-4)GlcNAc(b1-3)Gal(b1-4)GlcNAc(b1-3)Gal(b1-4)GlcNAc(b1-2)Man(a1-3)[GlcNAc(b1-3)Gal(b1-4)GlcNAc(b1-3)Gal(b1-4)GlcNAc(b1-3)Gal(b1-4)GlcNAc(b1-3)Gal(b1-4)GlcNAc(b1-2)Man(a1-6)]Man(b1-4)GlcNAc(b1-4)GlcNAc
# Procedure, shortened: as §1
# [9] = molecular target: GlcNAc(b1-3)Gal(b1-4)GlcNAc(b1-3)Gal(b1-4)GlcNAc(b1-3)Gal(b1-4)GlcNAc(b1-3)Gal(b1-4)GlcNAc(b1-2)[GlcNAc(b1-3)Gal(b1-4)GlcNAc(b1-3)Gal(b1-4)GlcNAc(b1-3)Gal(b1-4)GlcNAc(b1-3)Gal(b1-4)GlcNAc(b1-6)]Man(a1-6)[GlcNAc(b1-3)Gal(b1-4)GlcNAc(b1-3)Gal(b1-4)GlcNAc(b1-3)Gal(b1-4)GlcNAc(b1-3)Gal(b1-4)GlcNAc(b1-2)Man(a1-3)]Man(b1-4)GlcNAc(b1-4)[Fuc(a1-6)]GlcNAc
# Procedure, shortened: as §1
# [10] = molecular target: GlcNAc(b1-3)[GlcNAc(b1-6)]GalNAc
# Procedure, shortened: as §1
# [11] = molecular target: Man(a1-2)Man(a1-2)Man(a1-6)[Man(a1-3)]Man
# Procedure, shortened: as §1
# [12] = molecular target: Man(a1-2)Man(a1-3)[Man(a1-2)Man(a1-6)]Man(a1-6)[Man(a1-2)Man(a1-2)Man(a1-3)]Man
# Procedure, shortened: as §1
# [13] = molecular target: Man(a1-3)[Man(a1-6)]Man(b1-4)GlcNAc(b1-4)GlcNAc
# Procedure, shortened: as §1
# [14] = molecular target: Neu5Ac(a2-3)Gal(b1-3)GlcNAc(b1-2)[Neu5Ac(a2-3)Gal(b1-3)GlcNAc(b1-4)]Man(a1-6)[Neu5Ac(a2-3)Gal(b1-3)GlcNAc(b1-2)Man(a1-3)]Man(b1-4)GlcNAc(b1-4)GlcNAc
# Procedure, shortened: as §1
# [15] = molecular target: Neu5Ac(a2-3)Gal(b1-4)[Fuc(a1-3)]GlcNAc
# Procedure, shortened: as §1
# [16] = molecular target: Neu5Ac(a2-3)GalNAc(b1-4)GlcNAc
# Procedure, shortened: as §1
# [17] = molecular target: Neu5Ac(a2-3)[GalNAc(b1-4)]Gal(b1-4)GlcNAc
# Procedure, shortened: as §1
# [18] = molecular target: Neu5Ac(a2-6)Gal(b1-3)GlcNAc(b1-3)[Gal(b1-4)GlcNAc(b1-6)]Gal(b1-4)Glc
# Procedure, shortened: as §1
# [19] = molecular target: Neu5Ac(a2-6)Gal(b1-4)GlcNAc
# Procedure, shortened: as §1
# [20] = molecular target: Neu5Ac(a2-6)Gal(b1-4)GlcNAc(b1-2)Man(a1-3)[Man(a1-6)]Man(b1-4)GlcNAc(b1-4)GlcNAc
# Procedure, shortened: as §1
# [21] = molecular target: Neu5Ac(a2-6)Gal(b1-4)GlcNAc(b1-3)Gal(b1-4)GlcNAc(b1-3)Gal(b1-4)GlcNAc(b1-2)Man(a1-3)[Neu5Ac(a2-6)Gal(b1-4)GlcNAc(b1-3)Gal(b1-4)GlcNAc(b1-3)Gal(b1-4)GlcNAc(b1-2)Man(a1-6)]GalNAc
# Procedure, shortened: as §1
# [22] = molecular target: Neu5Ac(a2-6)Gal(b1-4)GlcNAc(b1-6)[Gal(b1-3)GlcNAc(b1-3)]Gal(b1-4)Glc
# Procedure, shortened: as §1
# [23] = molecular target: Neu5Ac(a2-6)GalNAc(b1-4)GlcNAc6S
# Procedure, shortened: as §1
# Neu5Ac(b2-6)GalNAc = molecular target: Neu5Ac(b2-6)GalNAc
# Procedure, shortened: as §1
# [24] = molecular target: Neu5Gc(a2-3)Gal(b1-4)GlcNAc
# Procedure, shortened: as §1
binder,measurement,setting,value
LlpA (Burkholderia cenocepacia) (protein) MGSSHHHHHHSSGLVPRGSHKILGSNETLSAGNVVYSDNGQYHLAMQTDGNLVVYGPTGAVWQSQTSGSGGNRAVMQGDGNLVIYRADNTAAWSSKTAHPGAFLAVQDDGNVVIYWPRPAWASNTSDPATQQSAESKYLASGSTMSAGQTVTVAQYMLVFQADGNLVLYKNGGNPIWSTGTQGKGATYAVMQSDGNFVIYAGSTALWSTKTNGANGAQLVLQSDGNLVIYAPTAAWSTKFGLVTAPTSTSTSNNGPGSGICVGVCPPHPLNGNPFSPVGVGTTGLGFPTPGYPGAAF,glycan array binding signal (z-score),[1],0.686
same,glycan array binding signal (z-score),[2],-0.623
same,glycan array binding signal (z-score),[3],-0.839
same,glycan array binding signal (z-score),[4],0.088
same,glycan array binding signal (z-score),[5],-0.175
same,glycan array binding signal (z-score),[6],1.97
same,glycan array binding signal (z-score),[7],2.12
same,glycan array binding signal (z-score),[8],1.56
same,glycan array binding signal (z-score),[9],1.97
same,glycan array binding signal (z-score),[10],0.522
same,glycan array binding signal (z-score),[11],-0.239
same,glycan array binding signal (z-score),[12],0.07
same,glycan array binding signal (z-score),[13],-0.516
same,glycan array binding signal (z-score),[14],0.118
same,glycan array binding signal (z-score),[15],-0.785
same,glycan array binding signal (z-score),[16],-0.208
same,glycan array binding signal (z-score),[17],-0.447
same,glycan array binding signal (z-score),[18],-0.697
same,glycan array binding signal (z-score),[19],-0.538
same,glycan array binding signal (z-score),[20],0.308
same,glycan array binding signal (z-score),[21],1.99
same,glycan array binding signal (z-score),[22],0.132
same,glycan array binding signal (z-score),[23],0.676
same,glycan array binding signal (z-score),Neu5Ac(b2-6)GalNAc,-0.883
same,glycan array binding signal (z-score),[24],-0.079
